Test results: the antibiotic and cytotoxicity screens of Wong et al. (2023)
In all, about 39,000 compounds went through this assay and about 3,300 (8.5%) were called active. The full list was thinned out, with actives kept by preference.

System: HepG2
Experiment: cytotoxicity call (relative viability < 0.9)
Details: 10 µM

Structure (SMILES)	cytotoxicity call
O=C(O)[C@]1(O)C[C@H](O)[C@@H](O)[C@@H](O)C1	inactive
Nc1ccc([C@@H](O)[C@@H](O)CO)cc1	inactive
C[C@H]1CCCCO[C@@H](CN(C)S(=O)(=O)c2ccc(Cl)cc2)[C@@H](C)CN([C@@H](C)CO)C(=O)c2cc(NS(=O)(=O)c3ccccc3)ccc2O1	inactive
Nc1ncn([C@@H]2C[C@H](O)[C@@H](CO)O2)c(=O)n1	inactive
O=C(C[C@@H]1CC[C@H]2[C@@H](COC[C@@H](O)CN2C(=O)Nc2ccc(C(F)(F)F)cc2)O1)NCCc1ccncc1	inactive
NCC[C@@H](Cc1ccccc1)c1ccc2c(c1)OCO2	inactive
C[C@H](CO)N1C[C@H](C)[C@@H](CN(C)S(C)(=O)=O)Oc2ccc(NC(=O)Cn3cnnn3)cc2C1=O	inactive
C[C@H](CO)N1C[C@H](C)[C@H](CN(C)S(=O)(=O)c2ccccc2)Oc2ccc(NS(=O)(=O)c3ccc(F)cc3)cc2C1=O	inactive
CCCC#Cc1cnc2c(c1)C(=O)N([C@H](C)CO)C[C@H](C)[C@H](CN(C)S(=O)(=O)c1cccc(OC)c1)O2	inactive
CC(C)NC(=O)Nc1ccc2c(c1)C(=O)N([C@H](C)CO)C[C@@H](C)[C@H](CN(C)Cc1ccccc1)OCCCC[C@@H](C)O2	inactive
C[C@@H]1CN([C@@H](C)CO)C(=O)Cc2cc(NC(=O)Nc3ccc4c(c3)OCO4)ccc2O[C@H]1CN(C)Cc1ccc(Cl)c(Cl)c1	active
NCC1CCN(Cc2ccccc2)CC1	inactive
C[C@H]1CN([C@@H](C)CO)C(=O)Cc2cc(NC(=O)CCC(F)(F)F)ccc2O[C@@H]1CN(C)S(=O)(=O)c1ccccc1	inactive
C[C@@H]1CCCCO[C@H](CN(C)S(=O)(=O)c2ccc(Cl)cc2)[C@H](C)CN([C@@H](C)CO)C(=O)c2cc(NS(=O)(=O)c3ccc(F)cc3)ccc2O1	active
COc1ccc(CN(C)C[C@H]2OCCCC[C@@H](C)Oc3ccc(NC(=O)Nc4c(C)noc4C)cc3C(=O)N([C@H](C)CO)C[C@@H]2C)cc1	inactive
COCC(=O)N1C[C@H](C)[C@H](OC)CN(C)C(=O)c2cc(NC(=O)Nc3cccc(F)c3)ccc2OC[C@@H]1C	inactive
C/C=C/C[C@@H](C)[C@@H](O)[C@H]1C(=O)N[C@@H](CC)C(=O)N(C)CC(=O)N(C)[C@@H]([C@@H](C)CC)C(=O)N[C@@H](C(C)C)C(=O)N(C)[C@@H](CC(C)C)C(=O)N[C@@H](C)C(=O)N[C@H](C)C(=O)N(C)[C@@H](CC(C)C)C(=O)N(C)[C@@H](CC(C)C)C(=O)N(C)[C@@H](C(C)C)C(=O)N1C	inactive
C[C@@H]1CN([C@@H](C)CO)S(=O)(=O)c2ccc(C#CC3CCCCC3)cc2O[C@H]1CN(C)C(=O)Cc1ccncc1	inactive
Cc1noc(C)c1C(=O)OCC(=O)NC1CC1	inactive
O=C(CN1CCOCC1)NCC[C@H]1CC[C@H](NS(=O)(=O)c2ccc(Cl)cc2)[C@H](CO)O1	inactive
C[C@@H]1CN([C@H](C)CO)C(=O)Cc2cc(NS(=O)(=O)c3ccc(F)cc3)ccc2O[C@H]1CN(C)Cc1ccc(Cl)c(Cl)c1	active

Structure (SMILES)	cytotoxicity call
C[C@H]1CCCCO[C@H](CN(C)S(C)(=O)=O)[C@@H](C)CN([C@@H](C)CO)C(=O)c2cc(NS(C)(=O)=O)ccc2O1	inactive
Cc1noc(C)c1NC(=O)Nc1ccc2c(c1)C(=O)N([C@H](C)CO)C[C@H](C)[C@@H](CN(C)C(=O)Nc1ccccc1)OCCCC[C@H](C)O2	inactive
Cc1cc2nc3c(=O)[nH]c(=O)nc-3n(CC(O)C(O)C(O)COP(=O)([O-])O)c2cc1C.[Na+] (stereo not drawn)	active
COc1ccccc1CNC(=O)C[C@@H]1CC[C@H]2[C@@H](COC[C@H](O)CN2C(=O)Nc2ccc(Cl)cc2)O1	inactive
COc1ccc(CN(C)C[C@@H]2Oc3c(NC(=O)c4ccc(-c5nccs5)cc4)cccc3C(=O)N([C@H](C)CO)C[C@H]2C)cc1	active
Cc1ccc(S(=O)(=O)Nc2ccc3c(c2)CC(=O)N([C@@H](C)CO)C[C@@H](C)[C@@H](CN(C)Cc2ccc(-c4ccccc4)cc2)O3)cc1	active
COc1ccc(CN(C)C[C@H]2Oc3ccc(NC(=O)Nc4ccc(C(F)(F)F)cc4)cc3CC(=O)N([C@@H](C)CO)C[C@H]2C)cc1	active
C[C@@H]1CN([C@H](C)CO)C(=O)c2cc(NS(=O)(=O)c3ccc(Cl)cc3)ccc2O[C@@H](C)CCCCO[C@H]1CN(C)S(=O)(=O)c1ccccc1	active
O=C(/C=C/c1ccc(O)c(O)c1)O[C@H]([C@H](OC(=O)/C=C/c1ccc(O)c(O)c1)[C@H](OC(=O)/C=C/c1ccc(O)c(O)c1)C(=O)O)[C@@H](OC(=O)/C=C/c1ccc(O)c(O)c1)C(=O)O	inactive
COc1ccc(CN(C)C[C@@H]2Oc3ccc(NC(=O)Nc4ccc(C(F)(F)F)cc4)cc3C(=O)N([C@H](C)CO)C[C@H]2C)cc1	active
C[C@H]1CN([C@@H](C)CO)C(=O)c2cc(NS(=O)(=O)c3cn(C)cn3)ccc2O[C@@H]1CN(C)S(C)(=O)=O	inactive
CCCNC(=O)C[C@@H]1CC[C@H]2[C@@H](COC[C@@H](O)CN2S(=O)(=O)c2ccc(Oc3ccccc3)cc2)O1	inactive
COc1ccc2c3c([nH]c2c1)[C@@H](CO)N(C[C@]13CCN(CC1)CC1CCCCC1)C(=O)Nc1cccc(c1)F	active
COc1ccc(NC(=O)N(C)C[C@@H]2Oc3ncc(-c4cccc(C(F)(F)F)c4)cc3C(=O)N([C@H](C)CO)C[C@@H]2C)cc1	inactive
C[C@@H]1CN([C@@H](C)CO)S(=O)(=O)c2ccc(C#Cc3ccncc3)cc2O[C@H]1CN(C)S(=O)(=O)c1ccc(F)cc1	active
C[C@@H]1CN([C@H](C)CO)C(=O)Cc2cc(NC(=O)Nc3ccc(F)cc3)ccc2O[C@@H]1CN(C)Cc1ccc(Oc2ccccc2)cc1	active
O=C(CCCCCC(=O)N/N=C/[C@H](O)[C@H](O)[C@@H](O)[C@@H](O)CO)NO	inactive
CCCCCCCCCCCCCCCC[N+](C)(C)CCN(Cc1ccc(OC)cc1)c1ncccn1	active
CC(C)N1CC=C[C@@]23O[C@@H]4C=CCOC(=O)[C@@H]4[C@H]2C(=O)N(CCCCCO)[C@@H]3C1=O	inactive
CNC[C@@H]1OCCCC[C@H](C)Oc2ccc(NC(=O)Nc3ccc(C(F)(F)F)cc3)cc2C(=O)N([C@@H](C)CO)C[C@@H]1C	inactive
C[C@@H]1CCCCO[C@@H](CN(C)Cc2ccc(C(=O)O)cc2)[C@@H](C)CN([C@H](C)CO)C(=O)c2cc(NC(=O)Nc3cccc4ccccc34)ccc2O1	inactive

Structure (SMILES)	cytotoxicity call
C[C@H](CO)N1C[C@H](C)[C@H](CN(C)Cc2ccccc2)OCCCC[C@H](C)Oc2ccc(NS(=O)(=O)c3cccs3)cc2C1=O	inactive
COc1ccccc1OCC(O)CN1CCN(CC(=O)Nc2c(C)cccc2C)CC1.Cl.Cl (stereo not drawn)	inactive
O=C(CN1CCOCC1)N[C@H]1CC[C@H](CCNC(=O)C2CCC2)O[C@H]1CO	inactive
COc1ccc(CN(C)C[C@@H]2OCCCC[C@@H](C)Oc3ccc(NC(=O)Nc4ccc(F)cc4)cc3C(=O)N([C@H](C)CO)C[C@@H]2C)cc1	inactive
CC(C)NC(=O)N(C)C[C@H]1Oc2ccc(NC(=O)CCCN(C)C)cc2C(=O)N([C@H](C)CO)C[C@H]1C	inactive
C[C@H]1CCCCO[C@H](CN(C)C(=O)Nc2cccc3ccccc23)[C@@H](C)CN([C@@H](C)CO)C(=O)c2cc(NC(=O)Nc3ccccc3)ccc2O1	inactive
COc1ccc(CN(C)C[C@H]2OCCCC[C@H](C)Oc3ccc(NC(=O)NC(C)C)cc3C(=O)N([C@@H](C)CO)C[C@@H]2C)cc1	inactive
COc1ccc([Si](C)(C)[C@H]2[C@H](CCO)O[C@@]3(C(=O)N(Cc4ccc(N5C(=O)COc6ccccc65)cc4)c4ccccc43)[C@@H]2C)cc1	active
C=C1c2cccc(O)c2C(=O)[C@@H]2C(=O)[C@]3(O)C(=O)[C@@H](C(N)=O)C(=O)[C@@H](N(C)C)[C@@H]3[C@@H](O)[C@H]12	inactive
COCC(=O)Nc1ccc2c(c1)C(=O)N(C)C[C@@H](OC)[C@H](C)CN(Cc1ccccc1OC)[C@H](C)CO2	inactive
O=C1N[C@H](Cc2c[nH]c3ccccc23)COC(=O)[C@@H](Cc2ccc(F)cc2)CC=CC[C@@H]1CC(=O)N(CCO)Cc1ccccc1	inactive
Cc1ccc(S(=O)(=O)Nc2ccc3c(c2)C(=O)N([C@@H](C)CO)C[C@@H](C)[C@@H](CN(C)CC2CC2)O3)cc1	inactive
C[C@H](CO)N1C[C@H](C)[C@@H](CN(C)S(=O)(=O)c2cccc(F)c2)Oc2ncc(C#CC3CCCC3)cc2C1=O	inactive
C[C@@H]1CN([C@H](C)CO)S(=O)(=O)c2ccc(-c3ccc(F)cc3)cc2O[C@H]1CN(C)S(C)(=O)=O	inactive
O=C(C[C@@H]1C[C@H]2c3cc(NC(=O)NC4CCCC4)ccc3O[C@H]2[C@@H](CO)O1)NCc1ccc(-c2ccccc2)cc1	inactive
C[C@H]1CN([C@@H](C)CO)C(=O)c2cccc(NC(=O)Nc3ccc(F)cc3)c2O[C@@H]1CN(C)C(=O)Nc1ccc(C(F)(F)F)cc1	inactive
O=C(NC[C@@H](O)CO)[C@]1(Cc2ccccc2)N=C(c2ccc(OCCCO)cc2)O[C@@H]1c1ccccc1	inactive
C=CCN1C(=O)[C@@]2(O[C@H](CCOC(=O)NCCCCCC(=O)NO)[C@@H]([Si](C)(C)c3ccc(OC)cc3)[C@@H]2C)c2cc(I)ccc21	inactive
Cc1noc(C)c1NC(=O)Nc1ccc2c(c1)C(=O)N([C@H](C)CO)C[C@H](C)[C@H](CN(C)C(=O)Nc1ccc(C(F)(F)F)cc1)OCCCC[C@H](C)O2	inactive
C[C@@H]1CN([C@@H](C)CO)C(=O)c2cccc(NC(=O)Nc3ccc(C(F)(F)F)cc3)c2O[C@H]1CN(C)C(=O)NC1CCCCC1	active
C[C@H](CO)N1C[C@H](C)[C@@H](CN(C)C(=O)c2ccccc2)OCCCC[C@H](C)Oc2ccc(NS(=O)(=O)c3cccs3)cc2C1=O	inactive
